About 79,000 compounds went through this panel and 15% of them were active in at least one assay; those are over-represented in the sample as a whole. Calls of active or inactive are those of the source. No stated cut-off is given here; in the data, active means growth inhibition above about 70%; inactive means the rest.
How the values were obtained:
[1] = NCI Yeast Anticancer Drug Screen. Data for the rad50 strain (AID 155);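 further: 0% = growth of vehicle-only cultures of the same strain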; conditions: S. cerevisiae rad50 strain growth inhibition, active compounds read high
How it was run: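 DNA repair mutant yeast, compound exposure, growth read-out; inhibition is taken relative to vehicle.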

[2] = NCI Yeast Anticancer Drug Screen. Data for the mec2-1 strain (AID 157); conditions: S. cerevisiae mec2-1 strain, active compounds read high
How it was run: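 Vehicle-treated cultures served as reference for growth inhibition of compound-exposed mec2-1 yeast.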

[3] = NCI Yeast Anticancer Drug Screen. Data for the sgs1 mgt1 strain (AID 161);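 further: 0% = growth of cultures given vehicle only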; conditions: S. cerevisiae sgs1 mgt1 strain, active compounds read high
How it was run: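 Inhibition of yeast growth, normalised to vehicle-treated controls, is reported for a strain bearing genetic alterations in DNA damage repair.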

[4] = NCI Yeast Anticancer Drug Screen. Data for the cln2 rad14 strain (AID 165);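 further: 0% = growth equal to vehicle treated cultures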; conditions: S. cerevisiae cln2 rad14 strain, active compounds read high
How it was run: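 Each compound was tested on cln2 rad14 yeast. Inhibition of growth was calculated against vehicle-exposed controls.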

[5] = NCI Yeast Anticancer Drug Screen. Data for the bub3 strain (AID 167); conditions: S. cerevisiae bub3 mutant strain, active compounds read high
How it was run: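 In this screen, a yeast mutant lacking normal mitotic checkpoint function is challenged with compound. Relative growth versus vehicle gives the inhibition value.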

[6] = NCI Yeast Anticancer Drug Screen. Data for the mlh1 rad18 strain (AID 175); conditions: S. cerevisiae mlh1 rad18 strain growth inhibition, active compounds read high
How it was run: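 Vehicle-treated cultures served as the reference for growth inhibition in a yeast strain carrying DNA damage repair alterations exposed to each compound.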

[7] = at 5.0 µM (retest, dose inferred, filed as 0.5)
[8] = at 50.0 µM (retest, dose inferred, filed as 5.0)

Measured: growth inhibition

C=C1CC(Cn2cc(Br)c(=O)[nH]c2=O)(c2ccc(Br)cc2)OC1=O (stereo not given)
active: [1]; [8] 98% | [1]; at 50.0 µM 97.8% | [2]; [8] 98% | [2]; at 50.0 µM 98.7% | [3]; [8] 98% | [3]; at 50.0 µM 97.8% | [4]; [8] 90% | [4]; at 50.0 µM 97.2% | [5]; [8] 97% | [5]; at 50.0 µM 97.2% | [6]; [8] 99% | [6]; at 50.0 µM 98.7%
inactive: [1]; [7] 14% | [2]; [7] 30% | [3]; [7] 29% | [4]; [7] 19% | [5]; [7] 4% | [6]; [7] 40%

O=C(Oc1ccccc1)C1CCCCC1C(=O)Oc1ccccc1 (stereo not given)
inactive: [1]; [7] -16% | [1]; [8] -12% | [1]; at 50.0 µM 39.2% | [2]; [7] -19% | [2]; [8] 10% | [2]; at 50.0 µM 26.4% | [3]; [7] -3% | [3]; [8] 5% | [3]; at 50.0 µM 30.4% | [4]; [7] 10% | [4]; [8] 33% | [4]; at 50.0 µM -2.35% | [5]; [7] -9% | [5]; [8] -5% | [5]; at 50.0 µM -4.5% | [6]; [7] -11% | [6]; [8] -6% | [6]; at 50.0 µM 31.8%

COc1ccc(C2COc3c(ccc(O)c3O)C2)cc1 (stereo not given)
active: [1]; [8] 99% | [1]; at 50.0 µM 93.3% | [2]; [8] 99% | [2]; at 50.0 µM 97.3% | [3]; [8] 97% | [3]; at 50.0 µM 94.7% | [4]; [8] 98% | [4]; at 50.0 µM 89.2% | [5]; [8] 98% | [5]; at 50.0 µM 81.4% | [6]; [8] 98% | [6]; at 50.0 µM 96.8%
inactive: [1]; [7] 1% | [2]; [7] 9% | [3]; [7] -2% | [4]; [7] 11% | [5]; [7] 11% | [6]; [7] 1%

CC1=CCC[C@@H]2C1(C)CCC(C)[C@@]2(C)CC1=CC(=O)C=CC1=O (stereo not given in full)
inactive: [1]; [7] 18% | [2]; [7] 27% | [3]; [7] 52% | [4]; [7] -12% | [5]; [7] 14% | [6]; [7] 40%
active: [1]; [8] 95% | [1]; at 50.0 µM 86.1% | [2]; [8] 96% | [2]; at 50.0 µM 89.2% | [3]; [8] 95% | [3]; at 50.0 µM 88.8% | [4]; [8] 92% | [4]; at 50.0 µM 85.5% | [5]; [8] 93% | [5]; at 50.0 µM 86.8% | [6]; [8] 92% | [6]; at 50.0 µM 87%

CC(C)(C)C(=O)OCC(=O)c1ccc(-c2ccccc2)cc1
active: [5]; [7] 73% | [5]; [8] 86%
inactive: [1]; [7] -2% | [1]; [8] -6% | [1]; at 50.0 µM 11% | [2]; [7] -6% | [2]; [8] -6% | [2]; at 50.0 µM -0.25% | [3]; [7] -2% | [3]; [8] -4% | [3]; at 50.0 µM 13.7% | [4]; [7] -9% | [4]; [8] -13% | [4]; at 50.0 µM -4.6% | [5]; at 50.0 µM 65% | [6]; [7] -4% | [6]; [8] -8% | [6]; at 50.0 µM 3.75%

CCCCCCSc1nc2ccc(N=Cc3ccccc3O)cc2s1
active: [1]; [7] 90% | [1]; [8] 89% | [1]; at 50.0 µM 81.8% | [2]; [7] 83% | [2]; [8] 91% | [3]; [7] 93% | [3]; [8] 88% | [3]; at 50.0 µM 70.3% | [5]; [8] 86% | [6]; [7] 86% | [6]; [8] 88% | [6]; at 50.0 µM 80.1%
inactive: [2]; at 50.0 µM 55.2% | [4]; [7] 58% | [4]; [8] 65% | [4]; at 50.0 µM 48% | [5]; [7] 55% | [5]; at 50.0 µM 15.2%

Nc1ccc(N)c2c1C(=O)c1ccccc1C2=O
inactive: [1]; [7] 32% | [2]; [7] -1% | [2]; [8] 11% | [2]; at 50.0 µM 11.7% | [3]; [7] 2% | [3]; [8] 14% | [3]; at 50.0 µM 24.6% | [4]; [7] 3% | [4]; [8] 3% | [4]; at 50.0 µM 6.9% | [5]; [7] 0% | [5]; [8] 24% | [5]; at 50.0 µM 31.3% | [6]; [7] 5% | [6]; [8] 22% | [6]; at 50.0 µM 50.6%
active: [1]; [8] 72% | [1]; at 50.0 µM 83.2%

CCOC(=O)c1[nH]n(-c2ccccc2)c(=O)c1/C=N/C(=S)N=Nc1c(O)[nH]c2ccccc12
inactive: [1]; [7] -9% | [1]; [8] -9% | [1]; at 50.0 µM -2.3% | [2]; [7] -21% | [2]; [8] -17% | [2]; at 50.0 µM -23.4% | [3]; [7] -7% | [3]; [8] -4% | [3]; at 50.0 µM -22.6% | [4]; [7] -18% | [4]; [8] -20% | [4]; at 50.0 µM 28.1% | [5]; [7] -13% | [5]; [8] 2% | [5]; at 50.0 µM -15.8% | [6]; [7] -1% | [6]; [8] -2% | [6]; at 50.0 µM -35.7%

CC(C)=CCc1c(O)cc(O)c2c1OC(c1ccc(O)cc1)C(O)C2=O (stereo not given)
inactive: [1]; [7] -9% | [2]; [7] 1% | [3]; [7] -4% | [4]; [7] 20% | [5]; [7] 5% | [6]; [7] -2%
active: [1]; [8] 98% | [1]; at 50.0 µM 93.2% | [2]; [8] 99% | [2]; at 50.0 µM 94% | [3]; [8] 99% | [3]; at 50.0 µM 93.8% | [4]; [8] 99% | [4]; at 50.0 µM 91.5% | [5]; [8] 99% | [5]; at 50.0 µM 92% | [6]; [8] 99% | [6]; at 50.0 µM 92.5%

CN(C)c1ccc(SC(=S)NCc2ccccc2)cc1
inactive: [1]; [7] 4% | [2]; [7] -7% | [3]; [7] -2% | [4]; [7] -3% | [4]; [8] 28% | [5]; [7] -8% | [6]; [7] 4%
active: [1]; [8] 92% | [1]; at 50.0 µM 97.5% | [2]; [8] 92% | [2]; at 50.0 µM 98.2% | [3]; [8] 82% | [3]; at 50.0 µM 96.3% | [4]; at 50.0 µM 95.8% | [5]; [8] 96% | [5]; at 50.0 µM 97% | [6]; [8] 90% | [6]; at 50.0 µM 94.4%
